This is an account of results in PubChem BioAssay AID1851 (National Center for Advancing Translational Sciences (NCATS), 2009).

SMILES strings stand for the structures. Screen size: about 16,000 compounds; about 5,100 (32%) were called active. Not shown: some 25% with an inconclusive outcome. The list shows a part of the results. A number with no mark means an inactive call. Calls follow the shape of the dose curve; as a rule, active = well fitted curve in the direction sought with a large enough effect; inconclusive = small, poorly fitted or top-dose-only effect, or effect the other way; inactive = no such curve, though single readings can be large or run the other way.
% is scaled to controls: 0 for no effect and ±100 for the full control effect.

In this test the target is Cytochrome P450 3A4 (Homo sapiens) (UniProt P08684). The experiment in a line: Cytochrome panel assay with activity outcomes. Conditions: recombinant CYP, pro-luciferin dealkylation, luminescence, p450-cyp3a4; series mostly up to 57.1 µM; activity, negative = inhibition: at the top concentration.
Chain of Cytochrome P450 3A4 (Homo sapiens) (P08684 whole entry, looked up): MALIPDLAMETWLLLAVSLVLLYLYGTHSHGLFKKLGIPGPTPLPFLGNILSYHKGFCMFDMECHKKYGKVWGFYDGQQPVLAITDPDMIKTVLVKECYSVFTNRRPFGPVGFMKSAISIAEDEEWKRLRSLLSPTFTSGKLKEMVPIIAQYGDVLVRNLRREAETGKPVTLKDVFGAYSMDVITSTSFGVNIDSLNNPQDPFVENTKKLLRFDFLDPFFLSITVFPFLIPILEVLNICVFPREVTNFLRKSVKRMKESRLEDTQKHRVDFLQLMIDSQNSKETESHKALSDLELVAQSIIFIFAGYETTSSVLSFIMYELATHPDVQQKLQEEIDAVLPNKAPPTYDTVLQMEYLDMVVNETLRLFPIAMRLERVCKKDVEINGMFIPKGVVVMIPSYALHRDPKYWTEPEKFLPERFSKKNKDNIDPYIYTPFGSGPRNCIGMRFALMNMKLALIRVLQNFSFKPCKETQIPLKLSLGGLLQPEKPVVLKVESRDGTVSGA
Turning to `COc1cc(/C=C(\C#N)C(=O)NCC2CCCO2)c([N+](=O)[O-])cc1OC` (centres undefined), the “activity, negative = inhibition” value is 12.9%.
As to `Cn1c(OCc2ccc3c(c2)OCO3)nc2c1c(=O)n(Cc1ccc(Cl)c(Cl)c1)c(=O)n2C`, the AC50 is 3.55 µM (active). Regarding `COc1ccccc1/C=C/C(=O)c1c2c(c(C)[nH]c1=O)CCCC2`, the AC50 was 3.98 µM (active).
Consider `NC(=O)Nc1n[nH]c(-c2ccccc2)n1`, for which the “activity, negative = inhibition” value was -3.37% [at 11.4 µM].
On the same count and under the same terms, next, `O=c1ccc(-c2ccccc2)n[nH]1`: -16.6% [at 11.4 µM]; `O=C(O)c1cc(=O)cc(C(=O)O)[nH]1`: -8.24%; `CN(C)c1ncc2nc(-c3cccs3)c(=O)n(-c3ccccc3)c2n1`: -3.28%.
Consider `CC(C)=CCC/C(C)=C/CO/N=C1/[C@H]2O[C@@H]2[C@@H](O)[C@H]2[C@H]1CCn1c(=O)n(-c3ccccc3)c(=O)n12`, for which the “activity, negative = inhibition” value is -17.8% [at 11.4 µM].
For `CCCCNC(=O)NC1C(NC(=O)NCCCC)N(C)C(=O)N1C` (centres undefined), the “activity, negative = inhibition” value was -6.75%.
Same read-out and setting: next, `Cc1ccc(C(=O)Cn2nnc3c(sc4nc5c(c(-c6ccccc6)c43)CCC5)c2=O)cc1`: -10.2%.
In the case of `Cc1ccc(C(=O)Nc2ccc(N3CCOCC3)nc2)cc1`, the “activity, negative = inhibition” value was -10.3%.
As for `COCCn1c(=O)c(-c2cccc(C#N)c2)nc2cnc(N3CCNCC3)nc21`, the AC50 was 20 µM (active).
In the case of `CCCCn1c(SCC(N)=O)nc2ccc(N3CCOCC3)cc2c1=O`, the AC50 was 10 µM (active).
For the compound `COc1ccc(C(C(=O)NC2CCCC2)N(Cc2ccc(F)cc2)C(=O)c2ccn[nH]2)cc1OC` (centres undefined), the AC50 is 3.98 µM (active).
Turning to `CCCCOc1ccc(C(=O)N/C(=C\c2ccc(OC)cc2)C(=O)OCc2ccco2)cc1`, the concentration at half-maximal activity (AC50) was 3.98 µM (active).
Take `Nc1nc2c(C(=O)NCc3cccs3)nnn2c2cccc(Cl)c12`: the activity, negative = inhibition was -1.06% [at 11.4 µM].
`Cn1c([N+](=O)[O-])cnc1CN1CCN(CCO)CC1`: the activity, negative = inhibition was -14.7% [at 11.4 µM].
The same measure, in the same setting: the same measure for `COC(=O)c1ccccc1NC(=O)c1cc2nc(C3CC3)cc(C(F)(F)F)n2n1`: -9.05%.
Take `CCCS(=O)(=O)N1CCCC(C(=O)NCc2cccnc2)C1` (centres undefined): the activity, negative = inhibition is -7.24% [at 2.29 µM].
Regarding `COC(=O)Cn1nc(-c2ccccc2)n(-c2ccccc2)c1=S`, the AC50 entry was “inactive”.
In the case of `COCC(=O)N1CCC2(CCCN(C(=O)Nc3ccccc3)C2)CC1`, the “activity, negative = inhibition” value was -18.9%.
Same read-out and setting: next, `O=C1CCCC=C1[C@@H](O)C1CCCCC1`: -18.7% [at 11.4 µM].
For the compound `COc1ccc(C(=O)n2nc(-c3ccccc3)nc2SC)cc1`, the “activity, negative = inhibition” value is 6.71%.
Turning to `COc1ccccc1-c1ccc2ncnc(N(C)C)c2c1`, the AC50 was 5.01 µM (active).
As for `Nc1ccc(N=Nc2c(S(=O)(=O)O)cc3ccccc3c2S(=O)(=O)O)cc1`, the activity, negative = inhibition is 5.34% [at 11.4 µM].
Take `O=C1C(C2=NC(C(=O)O)C3C(=O)N(c4ccc(Cl)cc4)C(=O)C23)=C(O)c2ccccc21` (centres undefined): the “activity, negative = inhibition” value was 16.7%.
On the same count and under the same terms, next, `CCN(CC)C(=O)COc1ccc(S(=O)(=O)N2CCOCC2)cc1`: -4.69% [at 11.4 µM].
As for `COC(=O)/C(=C\C(=O)c1ccccc1)Nc1cccc(C(F)(F)F)c1`, the “activity, negative = inhibition” value is -25.3%.
Still for that read-out and setting: the same measure for `Fc1nc(N2CCCC2)c(F)c(Oc2ccccc2Oc2c(F)c(F)nc(N3CCCC3)c2F)c1F`: 17.1%; for `COc1ncc2nc(CCc3ccccc3)c(=O)n(C)c2n1`: 0.537%.
As to `COc1cccc(Nc2ncc3nc(-c4cc(F)cc(F)c4)c(=O)n(CCC#N)c3n2)c1`, the AC50 was 10 µM (active).
As for `Cc1ccc2c(c1)N(CC(=O)NCc1cccs1)C(=O)C(C)O2` (centres undefined), the activity, negative = inhibition is -21.8% [at 2.29 µM].
The same measure, in the same setting: the same measure for `O=C(NCCN1CCOCC1)c1csc2c1CCCCC2`: -7.18% [at 2.29 µM].
Turning to `O=C(CCNc1cccc(Cl)c1)c1cccs1`, the AC50 is 14.1 µM (active).
Regarding `CC[C@](N)(C(=O)O)C(C)C`, the activity, negative = inhibition is -7.26% [at 11.4 µM].
With `CNC(=O)[C@H](C)[C@H]1C[C@]1(C)[C@H](NC(=O)OCc1ccccc1)c1ccccc1`, the AC50 was 2 µM (active).
In the case of `CO/N=C(\C)CCN1CCCc2nc(C)c(C)cc21`, the activity, negative = inhibition was -26.4% [at 11.4 µM].
As to `Cc1ccc(-c2ccc(/C=N\NC(=O)c3cc4c(ccc5ccccc54)o3)o2)cc1[N+](=O)[O-]`, the “activity, negative = inhibition” value was -21.4%.
For the compound `COc1ccccc1-c1cncnc1NCCNC(C)=O`, the AC50 was 2 µM (active).
On to `O=C(Cc1csc(Nc2nc(=S)[nH]c3ccccc23)n1)NCc1cccc(Cl)c1`, for which the concentration at half-maximal activity (AC50) was 1.78 µM (active).
`O=C(/C=C\c1ccc(O)c(O)c1)OCCc1ccccc1`: the AC50 was 15.8 µM (active).
The same measure, in the same setting: next, `Cc1ccc(COc2ccc(Br)cc2/C=N/O)cc1`: 7.94 µM (active).
`Cc1ccc(S(=O)(=O)Oc2cc(N)c3c(n2)CCC3)cc1`: the activity, negative = inhibition was -14.1% [at 11.4 µM].
With `CCOc1ccc(-n2ccnc2SCC(=O)Nc2nnc(C)s2)cc1`, the AC50 was 14.1 µM (active).
For `COc1ccc(S(N)(=O)=O)cc1C(=O)NCCCN1CCN(c2ccc(C)cc2)CC1`, the activity, negative = inhibition is 1.35% [at 2.29 µM].
Still for that read-out and setting: next, `Cc1ccccc1C(=O)NNC(=O)c1ccc(F)cc1`: -5.86%.
With `CN(C)CCOC(=O)c1ccc(N)cc1`, the activity, negative = inhibition is -4.56% [at 11.4 µM].
Still for that read-out and setting: next, `CCCCC1CC(/C(C)=N/NC(N)=O)OC1=O` (centres undefined): 8.73%.
With `CCC(=O)N1CCn2c1nc1ccccc12`, the “activity, negative = inhibition” value was -0.0339%.
The same measure, in the same setting: next, `COCCNc1cc(-c2ccccc2CN(C)C)ncn1`: -14.6%.
Take `COCC(C)n1c(C)cc(C(=O)CSc2nnc(Nc3ccccc3F)s2)c1C` (centres undefined): the AC50 was 1.58 µM (active).
For `COc1ccc(C2C(C#N)=C(N)OC3=C2C(=O)CC(C)(C)C3)c([N+](=O)[O-])c1OC` (centres undefined), the AC50 is 5.01 µM (active).
Still for that read-out and setting: the same measure for `CCC(C)(C)n1nnnc1C(C(C)C)N(Cc1ccco1)Cc1cc2cc3c(cc2[nH]c1=O)OCO3` (centres undefined): 1 µM (active); for `Cc1nnc(SCC(=O)N2CC(=O)Nc3ccccc32)n1Cc1ccccc1`: 7.94 µM (active).
For `CCN(CCO)C[C@H]1CCC[C@H]2CCCC[C@@H]21`, the activity, negative = inhibition is -20% [at 11.4 µM].
For the compound `COc1ccc2c3c([nH]c2c1)[C@H]1C[C@@H]2[C@@H](C[C@@H](O)[C@H](OC)[C@H]2C(=O)O)CN1CC3`, the activity, negative = inhibition was -4.43% [at 11.4 µM].
Take `C[C@@H](C(=O)NCc1nc2ccccc2[nH]1)[C@@H]1C[C@@]1(C)[C@@H](NC(=O)OCc1ccccc1)c1ccccc1`: the AC50 was 1 µM (active).
For `COc1cccc(C(C#N)N2N=C(C)CC2(C)C)c1O` (centres undefined), the “activity, negative = inhibition” value is -11.6%.
In the case of `CCc1ncc(CO)n1Cc1cccc2ccccc12`, the activity, negative = inhibition was -11.4% [at 11.4 µM].
Still for that read-out and setting: next, `Cc1nc2ccc(S(=O)(=O)NC(CC(C)C)C(=O)O)cc2s1` (centres undefined): -3.56% [at 2.29 µM].
On to `COc1ccc(Oc2ncc3nc(-c4cccs4)c(=O)n(-c4ccccc4)c3n2)cc1`, for which the AC50 is 2.51 µM (active).
As to `O=C(Nc1ccc(Cl)cc1)N1CCc2[nH]c3ccccc3c2C1`, the half-maximal activity concentration (AC50) was 14.1 µM (active).
Consider `COc1ccc2[nH]cc(CCNc3ccnc(-c4c(C)noc4C)n3)c2c1`, for which the AC50 is 2.51 µM (active).
Still for that read-out and setting: next, `COc1ccc(-n2c(=O)c(-c3cn(C)c4ccccc34)nc3cnc(OC)nc32)cc1`: 1.58 µM (active).
Turning to `C/C(=N/Nc1ccc2ccccc2n1)c1ccccc1O`, the AC50 is 3.16 µM (active).
`NCCSCCc1ccccc1`: the activity, negative = inhibition is -8.42% [at 11.4 µM].
Consider `N[C@@H](CS(=O)O)C(=O)O`, for which the “activity, negative = inhibition” value is -3.74%.
On to `Cc1ccccc1C(=O)c1c[nH]c(C(=O)NCC2CCCO2)c1` (centres undefined), for which the activity, negative = inhibition is 2.67% [at 11.4 µM].
On to `Cc1cc(NC(=O)c2ccc(S(=O)(=O)Nc3ccccc3)cc2)no1`, for which the activity, negative = inhibition is 2.51% [at 2.29 µM].
Consider `O=C(O)c1cc2cc(Cl)ccc2oc1=O`, for which the “activity, negative = inhibition” value is -15.1%.
On the same count and under the same terms, next, `O=C(Nc1ccccc1-c1nc2ccccc2[nH]1)c1ccc(S(=O)(=O)N2CCCCC2)cc1`: -23.2% [at 2.29 µM].
A word on the AC50: it is the midpoint of the concentration-response curve, whichever way the signal moves.
On to `O=C(N/C(=C/c1ccc(Br)cc1)c1nc2ccccc2[nH]1)c1ccco1`, for which the concentration at half-maximal activity (AC50) was 1.58 µM (active).
Take `COc1ccc2c(c1)CCc1c(C(=O)N3CCCCCC3)noc1-2`: the AC50 was 14.1 µM (active).
Turning to `COc1cccc(Cn2c(=O)c(-c3cccs3)nc3cnc(N4CCN(C)CC4)nc32)c1`, the AC50 is 12.6 µM (active).
Same read-out and setting: next, `Cc1ccc(C(=O)Nc2c(C#N)c(C)c(C)n2Cc2ccccc2)cc1`: 10 µM (active); `COc1cc(-c2nnc(SCC3(c4ccc(Br)cc4)OCCO3)o2)cc(OC)c1OC`: 12.6 µM (active).
As to `COc1ccc(C(=O)N/C(=C/c2cccs2)C(=O)NCCCn2ccnc2)cc1OC`, the AC50 is 1.58 µM (active).
In the case of `CN(C)Cc1ccccc1-c1nccc(NC2CC2)n1`, the AC50 is 15.8 µM (active).
Take `O=[N+]([O-])c1cc(/C=N/N2CCN(C3c4ccccc4-c4ccccc43)CC2)ccc1Cl`: the “activity, negative = inhibition” value was -12.7%.
With `CCOC(=O)C1=NOC(CNC(=O)C2=NOC(CNC(=O)c3c(-c4ccccc4Cl)noc3C)C2)C1` (centres undefined), the AC50 was 12.6 µM (active).
Take `O=C(O)c1nn(-c2ccc(Cl)cc2)c2c1C(=O)c1ccccc1C2=O`: the activity, negative = inhibition is -4.55% [at 11.4 µM].
With `CCOc1ccc(-c2nnn(CC(=O)Nc3cc(OC)ccc3OC)n2)cc1OCC`, the AC50 was 3.55 µM (active).
Regarding `CC1=NC(C)(C)Cc2ccccc21`, the “activity, negative = inhibition” value is -15.9%.
The same measure, in the same setting: the same measure for `Cc1ccc(NC(=O)CCC(=O)NNS(=O)(=O)c2ccccc2)c(C)c1`: 21.8% [at 2.29 µM].
The same measure, in the same setting: next, `Clc1ccc(N2CCCCCC2)nn1`: -15.4%.
For `CC(=O)Nc1ccc(S(=O)(=O)NCC2CCC(C(=O)NCCC(C)C)CC2)cc1` (centres undefined), the AC50 is 17.8 µM (active).
Turning to `Nc1nc(N)c2nn(-c3ccc(C(=O)O)cc3)nc2n1`, the activity, negative = inhibition is -6.41% [at 11.4 µM].
As to `COc1ccc2[nH]cc(CCNc3ccnc(-c4ccc5c(c4)OCO5)n3)c2c1`, the concentration at half-maximal activity (AC50) is 2.51 µM (active).
Turning to `CC(=O)c1sc(NC(=O)C(C)C)nc1C`, the “activity, negative = inhibition” value was -11.3%.
